In article PMC4552634, “A New Set of Chemical Starting Points with Plasmodium falciparum Transmission-Blocking Potential for Antimalarial Drug Discovery” (PLoS ONE, 2015):
Among all 13,000 compounds or so, about 3,200 (25%) showed an effect of 50% or more. This is one part of the list.

The compounds below were run on P. falciparum stage V gametocytes. Conditions: 48 h, 5 µM; inhibitor.
Design: BacTiter-Glo ATP luminescence viability of purified stage V gametocytes in 384-well plates, per cent inhibition versus DMSO

With `O=C(NCC(CCCN1CCC(c2c[nH]c3ccccc23)CC1)c1ccccc1)Nc1ccc(Cl)c(Cl)c1` (stereo not drawn) [TCMDC-139507] as the compound, how does the “% Inhibition” value read?
The value was -18.56%.

For `COc1ccc(-c2ccc(NC(=O)c3ccc(C#N)cc3)cc2)cc1CN1CCCN(C)CC1` [TCMDC-132517], which “% Inhibition” value is on record?
The value was 41.17%.

`COc1ccc(-c2cnc3ccc(NCc4ccc(S(N)(=O)=O)cc4)nn23)cc1` [TCMDC-136687] was tested. Which “% Inhibition” value did it give?
Its value is 45.37%.

`CC(C)C[C@@H](/C=N/NC(N)=O)NC(=O)[C@H](CC(C)C)NC(=O)[C@H](CC(C)C)NC(=O)OCc1ccccc1` [TCMDC-139049] was tested. Which “% Inhibition” value did it give?
Its value is -49.58%.

`Cc1cccc2[nH]c(-c3ccc(-c4ccc(NC(=O)CN5CCN(C)CC5)cc4)cc3)nc12` [TCMDC-136975] was tested. Which “% Inhibition” value did it give?
The value was 64.7%.

For `Cc1ccc(NC(=S)NC2CCN(CCCCCNC(=O)/C=C/c3ccc(Cl)c(Cl)c3)CC2)cc1Cl` [TCMDC-135901], which “% Inhibition” value is on record?
Its value is 122.2%.

Which “% Inhibition” value does the source give for `COc1ccc2ncc(F)c(CCN3CC[C@@H](CNCc4cc(C)c5c(c4)OCCO5)C3)c2n1` [TCMDC-136077] here?
The value was 34.91%.

`CC1CN(Cc2cccc(F)c2)CCN1c1ccc(NC(=O)c2ccc(F)cc2)cc1` (stereo not drawn) [TCMDC-135017] was tested. Which “% Inhibition” value did it give?
Its value is -0.6551%.

Which “% Inhibition” value does the source give for `CC(C)NCc1cccc(-c2cccc(-c3nc4ccc(F)cc4[nH]3)c2)c1` [TCMDC-132747] here?
The value was -26.37%.

For `CC(C)COc1ccc(Cl)cc1Cc1nc(-c2nc3ccc(CN4CCCCC4)cc3[nH]2)co1` [TCMDC-136811], which “% Inhibition” value is on record?
Its value is -22.76%.

`C[C@H](Cc1ccc(CCc2ccc(C[C@@H](C)NC[C@H](O)c3cccc(Cl)c3)cc2)cc1)NC[C@H](O)c1cccc(Cl)c1` [TCMDC-131551] was tested. Which “% Inhibition” value did it give?
Its value is 114.3%.

With `CCOc1ccc(C(Cc2ccccc2)NC(=O)c2cccnc2)cc1OCC` (stereo not drawn) [TCMDC-124519] as the compound, how does the “% Inhibition” value read?
Its value is 50.66%.

`CC(C)CCn1c(Sc2ccc(C#N)c([N+](=O)[O-])c2)nnc1-c1cccc(Cl)c1` [TCMDC-135591] was tested. Which “% Inhibition” value did it give?
The value was 23.85%.

With `CCCC(C)Nc1nc(C)cc(N[C@@H](CC(C)C)C(=O)NCCOc2ccccc2)n1` (stereo partly drawn) [TCMDC-134898] as the compound, how does the “% Inhibition” value read?
Its value is -16.46%.

`O=C(Nc1cccc(-c2nn3ccccc3c2-c2ccnc(Nc3cccc(F)c3)n2)c1)c1c(F)ccc(F)c1Cl` [TCMDC-135830] was tested. Which “% Inhibition” value did it give?
Its value is 19.22%.

With `CN1CCCc2ccc(NC(=O)Nc3ccc(Cl)c(Cl)c3)cc2C1` [TCMDC-133732] as the compound, how does the “% Inhibition” value read?
The value was -5.496%.

With `O=S(=O)(NCCN1CCCC1)c1ccc(-c2ccc(CNCc3ccsc3)cc2)cc1F` [TCMDC-132288] as the compound, how does the “% Inhibition” value read?
The value was 40.86%.

With `CC(C)CNCc1ccc(OCc2cccc(COc3ccc(CNCC(C)C)cc3I)c2)c(I)c1` [TCMDC-137260] as the compound, how does the “% Inhibition” value read?
Its value is 108.7%.

For `COc1ccc2ccc(F)c(CCN3CCC(NCc4cc5c(cn4)OCCO5)CC3)c2n1` [TCMDC-136226], which “% Inhibition” value is on record?
Its value is 1.241%.

Which “% Inhibition” value does the source give for `COc1ccc(-c2cnc(N)nc2N)cc1Cl` [TCMDC-137297] here?
Its value is -3.357%.

`CN1CCN(c2ccnc3ccc(NC(=O)Nc4ccc(Br)cc4)cc23)CC1` [TCMDC-139324] was tested. Which “% Inhibition” value did it give?
Its value is -20.3%.

For `Cc1cc(OCCCN2CCC(NS(=O)(=O)c3cccc(Br)c3)C2)c2ccccc2n1` (centres unmarked) [TCMDC-136283], which “% Inhibition” value is on record?
The value was -24.53%.

How did the “% Inhibition” value turn out when `Clc1cc(Nc2ccnc3ccc(Br)cc23)ccc1Oc1ccc(Cl)c2ccccc12` [TCMDC-123834] was run?
Its value is -13.4%.
